Some of the results follow. Calls of active or inactive are those of the source.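 The calls were made as follows: active = inhibition at or above 50% in each of two repeat confirmation tests; inconclusive = one repeat below 50% inhibition, the other above; inactive = both repeats at or below 50% inhibition.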
Target: Serine/threonine-protein kinase PLK1 (Homo sapiens) (UniProt P53350)
Assay: blockers of recombinant PLK1 peptide phosphorylation – biochemical, TR-FRET, duplicate runs, confirmation (AID 744);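 also: 0% = DMSO max control and 100% = H-89 kinase-blocked min control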
Conditions: at 10 µM, active compounds read high

Serine/threonine-protein kinase PLK1 (Homo sapiens), sequence (P53350 whole entry, looked up): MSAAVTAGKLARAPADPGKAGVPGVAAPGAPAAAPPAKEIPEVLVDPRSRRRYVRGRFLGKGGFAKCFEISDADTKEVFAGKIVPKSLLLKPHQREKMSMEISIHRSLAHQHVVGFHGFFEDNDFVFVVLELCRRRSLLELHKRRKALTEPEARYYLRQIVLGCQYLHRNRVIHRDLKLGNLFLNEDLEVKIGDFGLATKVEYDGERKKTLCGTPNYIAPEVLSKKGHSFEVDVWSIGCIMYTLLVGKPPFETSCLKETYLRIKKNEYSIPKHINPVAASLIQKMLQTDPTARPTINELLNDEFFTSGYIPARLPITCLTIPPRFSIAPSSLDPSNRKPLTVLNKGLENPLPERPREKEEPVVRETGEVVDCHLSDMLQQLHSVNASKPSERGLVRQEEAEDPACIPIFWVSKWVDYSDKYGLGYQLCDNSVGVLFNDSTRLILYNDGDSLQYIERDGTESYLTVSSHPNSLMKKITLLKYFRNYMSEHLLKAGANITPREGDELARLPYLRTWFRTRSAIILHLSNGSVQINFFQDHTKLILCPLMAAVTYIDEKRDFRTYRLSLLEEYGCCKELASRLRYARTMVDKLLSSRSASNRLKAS

| Compound | inhibition |
| --- | --- |
| COc1ccc(-c2nc(CS(=O)CC(=O)NCc3cccnc3)c(C)o2)cc1OC (stereo unspecified) | -2.97% (inactive) |
| Cc1ccnc(N2C(=O)c3ccccc3C2Nc2ccc3c(c2)OCCO3)c1 (stereo unspecified) | -3.64% (inactive) |
| O=C(Nc1cccc(F)c1)c1ccc(S(=O)(=O)N2CCCC2)cc1 | -12.1% (inactive) |
| CC1CN(c2cc(=O)n(Cc3ccc(F)cc3)c(=O)[nH]2)CC(C)O1 (stereo unspecified) | -5.99% (inactive) |
| CC1CSc2nnc(CCc3ccccc3)n21 (stereo unspecified) | -11.1% (inactive) |
| C[N+]1(CCNC(=O)/C=N/O)CCCCC1 | -0.685% (inactive) |
